# HDAC3 inh: HDAC3 deacetylase inhibitors, primary screen, biochemical, fluorescence, cell-free homogeneous; AID 2718, 2010; recombinant HDAC3, fluorogenic peptide/trypsin coupled; 320,000 tested, 0.15% active; Histone deacetylase 3 (Homo sapiens), O15379; inhibition, % at 8.3 µM; in the data active = inhibition above about 26%, passing the limit was not always enough; inconclusive = no clear call, values can overlap the other calls
# GASC-1 inh: inhibitors of GASC-1 histone demethylase, primary screen, biochemical, fluorescence, DELFIA europium. Lysine-specific demethylase 4C (Homo sapiens), Q9H3R0. GST-JMJD2C(1-420) H3K9me3 demethylation. inhibition, % at 2.35 µM. 330,000 tested, 0.069% active. AID 2099, 2009;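 active = more than half of a compound's replicate wells show inhibition beyond 50%, single wells judged on their own value; inconclusive = some, but no more than half, of replicates pass 50% inhibition; inactive = no replicate passes 50% inhibition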;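 also: signal counts dimethyl H3K9 product captured on neutravidin plate; 0% = median of DMSO wells and 100% = 0.3 times that DMSO median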
# Target sequence (Q9H3R0 1-420 limits assumed): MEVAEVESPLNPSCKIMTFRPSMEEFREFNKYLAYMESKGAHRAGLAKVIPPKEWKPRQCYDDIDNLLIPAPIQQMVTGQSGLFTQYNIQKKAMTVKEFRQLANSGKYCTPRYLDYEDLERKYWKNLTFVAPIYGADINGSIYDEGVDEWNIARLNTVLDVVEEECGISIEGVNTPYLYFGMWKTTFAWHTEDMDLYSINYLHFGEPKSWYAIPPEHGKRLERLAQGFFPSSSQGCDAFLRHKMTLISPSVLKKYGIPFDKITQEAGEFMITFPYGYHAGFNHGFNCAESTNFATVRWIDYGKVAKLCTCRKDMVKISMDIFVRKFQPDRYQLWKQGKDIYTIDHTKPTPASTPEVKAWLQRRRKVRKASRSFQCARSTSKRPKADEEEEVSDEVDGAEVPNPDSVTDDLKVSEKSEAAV
# NALP1 inh: NALP1 inflammasome inhibitors in reconstituted yeast, colorimetric, S. cerevisiae, triplicate retest | S. cerevisiae NALP1/ASC/caspase-1 growth, X-gal OD620, 72 h | inhibition, % at 10 µM | 280,000 tested, 0.61% active; in the data active = inhibition mostly above about 24%, no sharp cut-off; inactive = mostly below about 32%
# PolyA inh: polyadenylation inhibitors in yeast reporter cells, primary screen, luminescence, S. cerevisiae. S. cerevisiae SKY197-pL101 polyadenylation reporter, beta-gal luminescence; efflux-impaired pdr1/pdr3 knockout yeast; score 100 = 6 SD above DMSO. activity score, % at 12 µM. 300,000 tested, 0.02% active;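 active = lowest replicate activity score at least 50, where 100 means six control SD above control mean; inconclusive = lowest score under 50 but half or more replicates reach 50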;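 also: yeast exposed to compound for 9 h at 30 °C; higher score means more reporter readthrough which indicates perturbed polyadenylation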
# Efflux pump inh: inhibitors of Candida efflux pumps in yeast, primary screen, S. cerevisiae, Nile Red, multiplex; S. cerevisiae Candida pump triplex; AID 485275, 2010; inhibition, % at 10 µM; 330,000 tested, 0.44% active;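 active = plate passing quality check with inhibition over a set limit, or well fluorescence over plate mean plus 4 SD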;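 also: Nile Red retained in pooled yeast measured as flow cytometry median fluorescence; 0% = buffer negative control and 100% = Enniatin B positive control; higher means more Nile Red kept so more efflux inhibition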
# NALP3 yeast inh: NALP3 inflammasome inhibitors in reconstituted yeast, primary screen, luminescence, uHTS; inhibition, % at 10 µM; Yeast reconstituted NLRP3/ASC/caspase-1, beta-gal luminescence, 24 h; 330,000 tested, 0.39% active;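 active = inhibition of 50% or more; inactive = inhibition below 50%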;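 also: plate controls were induced DMSO wells for no effect and uninduced yeast grown without galactose for full effect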
# NALP3 confirm: NALP3 inhibitors retested in yeast, confirmation, luminescence, single concentration. shares compounds with NALP3 yeast inh. yeast expressing human NALP3. inhibition, % at 10 µM. 1,300 tested, 81% active; in the data active = inhibition above about 48%
# Casp1-ASC yeast: CASP1-PYCARD signaling inhibition in yeast, confirmatory test, counterassay for NLRP3 inhibitor program, one-dose. AID 488784, 2010. 1,000 tested, 66% active. inhibition, % at 10 µM. shares compounds with NALP3 yeast inh. yeast expressing Caspase-1-ASC, luminescence counter screen
# NALP3 yeast rt: NALP3 inhibitors in yeast, repeat test, confirmation, luminescence, single concentration, retest; AID 488794, 2010; shares compounds with NALP3 yeast inh; inhibition, % at 10 µM; yeast expressing human NALP3, luminescence read-out; 1,000 tested, 53% active
# Active calls of the source: *; i = inactive; u = inconclusive; x = no result given. In the library only some 1.5% were active in any assay of this set; here they are far more common. Rule as the data show it, unless noted: active = inhibition above about 50%; inactive = the rest.
SMILES,HDAC3 inh,GASC-1 inh,NALP1 inh,PolyA inh,Efflux pump inh,NALP3 yeast inh,NALP3 confirm,Casp1-ASC yeast,NALP3 yeast rt
Cc1csc2c(N3CCN(S(=O)(=O)c4ccc(Cl)cc4)CC3)ncnc12,x,2,24,0,0,68*,55*,38,29
CCOC(=O)CNC(=S)n1cnc(N)n1,3,2,-10,16,0,4,x,x,x
O=C(/C=C\c1ccccc1)Oc1cccc2cccnc12,4,-2,-20,-13,0,53*,42,41,37
CCc1noc(C)c1C(=O)Nc1nc(-c2cccs2)cs1,7,-3,x,16,0,56*,71*,62*,60*
COc1ccc(C2/C(=C(/O)c3ccc4c(c3)CC(C)O4)C(=O)C(=O)N2CCN2CCOCC2)cc1OC (centres undefined),x,5,26,20,x,3,x,x,x
CCc1nnc(NS(=O)(=O)c2ccc(NC(=S)NC(=O)/C=C/c3ccc(OC)cc3)cc2)s1,-8,11,14,-7,0,10,x,x,x
CN1CCS/C1=C\C=C1/SC(=S)N(CC(=O)O)C1=O,x,-3,-1,-27,x,x,x,x,x
COc1ccc(CC(=O)Nc2ccc(-c3noc(-c4ccc(Cl)cc4)n3)cc2)cc1,-1,-2,-87,7,0,9,x,x,x
Oc1c(Cl)cc(Cl)cc1CNc1ccccn1,x,i,18,-4,x,52*,67*,41,39
CN1CCN(CC(O)Cn2c3ccccc3c3ccccc32)CC1 (centres undefined),x,28,32,15,0,1,x,x,x
Cc1ccc(OCCn2c(=S)[nH]c3ccccc32)c(C(C)C)c1,-4,-24,13,-3,0,75*,81*,56*,50
Cc1cccnc1Nc1nc(-c2ccccn2)cs1,-6,-7,12,-24,0,74*,84*,97*,92*
CCSc1nnc(NC(=O)c2csc3c2CCC(C)C3)s1 (centres undefined),-4,-3,x,10,0,2,x,x,x
CCOC(=O)c1nc2sc3c(c2c(=O)[nH]1)CCC(C)C3 (centres undefined),-2,-6,x,0,0,17,x,x,x
O=C(Nc1ccc(Cl)cc1)c1cc2c(cc1O)[nH]c1ccccc12,0,5,30,-46,0,53*,77*,72*,91*
CN(C)c1ccc(/C=C/c2ccc3ccccc3[n+]2C)cc1,17,-16,60*,-14,29*,52*,33,x,x
CNC(=O)c1ccc(S(=O)(=O)c2ccc(Cl)cc2)c(NC(C)=O)c1,3,i,15,-17,0,17,x,x,x
Cc1ccc(C)c(OCCC(=O)OCC(=O)NC(=O)NC2CCCC2)c1,-3,4,x,7,0,12,x,x,x
Cc1nc2cc(Cl)ccc2c(=O)n1Cc1ccncc1,-1,11,1,-5,0,5,x,x,x
CCN(CC)c1nc(C(N)=O)cc(-c2ccccc2)n1,3,6,24,-39,0,53*,41,65*,47
Cc1ccc(C)c(NC(=O)c2ccc(S(=O)(=O)C(F)F)cc2)c1,-2,20,24,17,0,53*,65*,46,43
Cc1ccc(CSc2nc3nc(C)cc(C)n3n2)cc1,-9,-5,-13,-30,0,11,x,x,x
CCCCn1c(N)c(N(CC(C)C)C(=O)C2CCN(S(=O)(=O)c3ccc(C)c(C)c3)CC2)c(=O)[nH]c1=O,-5,-26,17,3,0,11,x,x,x
Cc1nc([N+](=O)[O-])c(C(=O)OCc2cccc(Br)c2)n1C,1,1,7,14,0,17,x,x,x
C/C(=N\NC(=O)c1ccc(Cl)c(Cl)c1)c1ccccn1,3,5,7,-16,0,53*,80*,x,x
SMILES,HDAC3 inh,GASC-1 inh,NALP1 inh,PolyA inh,Efflux pump inh,NALP3 yeast inh,NALP3 confirm,Casp1-ASC yeast,NALP3 yeast rt
COc1cc(C(=O)N2CCN(c3ccccn3)CC2)cc(OC)c1OC,1,-6,16,5,0,12,x,x,x
c1ccc2c(c1)CSc1ccccc1N2,10,-11,x,-18,0,53*,30,x,x
Cc1ccc(C)c(S(=O)(=O)N2CCCOC2CNC(=O)C(=O)NCc2ccc3c(c2)OCO3)c1 (centres undefined),5,18,10,4,0,16,x,x,x
CCOC(=O)C1=Nc2ccccc2C1=[N+]=[N-],5,3,75*,-118,0,82*,89*,97*,87*
COC(=O)c1ccc(Oc2ccc(S(=O)(=O)N3CCCCC3)cc2N)cc1,2,15,56*,-11,0,88*,94*,93*,88*
CO/N=C(\Cn1ncc(N2CCCC2)c(Br)c1=O)c1ccc(Cl)cc1,0,-12,38,-34,0,77*,69*,78*,57*
Cc1cccc(NC(=O)c2ccc(S(=O)(=O)N3CCCCC3)cc2)c1,-3,3,19,-3,0,52*,60*,60*,52*
Cc1ccccc1C(=O)Nc1scc(-c2ccc(Br)cc2)c1C(=O)O,-6,-6,x,39,0,68*,77*,21,28
COc1ccc(C(=O)On2c(-c3ccc(Br)cc3)nc3ccccc3c2=O)cc1,-1,11,35,13,-1,62*,86*,57*,68*
C#C[C@]1(O)CC[C@H]2[C@@H]3CCc4cc(O)ccc4[C@H]3CC[C@@]21C,7,21,49*,-6,0,55*,68*,51*,44
COc1ccc(-c2cn3c4c(sc3n2)CCCC4)cc1,5,-8,0,-19,0,52*,61*,49,45
CC1=NN(C(=O)c2ccccc2-n2cccc2)C(O)(C(F)(F)F)C1 (centres undefined),-4,-1,9,19,0,9,x,x,x
Cc1cc(OCC(=O)NNC(=S)NC(=O)c2ccc(Br)o2)ccc1Cl,2,-6,2,x,0,24,x,x,x

# Screens deposited in PubChem BioAssay by several laboratories.
